Shown are actives, neighbours in structure and some others; about 2.4% of the full set was active somewhere.
D2 ag-1 = activates the human D2 dopamine receptor | HEK293 T-REx D2 cells, calcium flux agonist mode | activation, % at 2 µM | 340,000 tested, 0.53% active | AID 485358;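 active = activation over 3 SD above normal in the single-dose calcium agonist read, cut at about 30% in these data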; note: 0% is about no effect
Target sequence (P14416 whole entry, looked up): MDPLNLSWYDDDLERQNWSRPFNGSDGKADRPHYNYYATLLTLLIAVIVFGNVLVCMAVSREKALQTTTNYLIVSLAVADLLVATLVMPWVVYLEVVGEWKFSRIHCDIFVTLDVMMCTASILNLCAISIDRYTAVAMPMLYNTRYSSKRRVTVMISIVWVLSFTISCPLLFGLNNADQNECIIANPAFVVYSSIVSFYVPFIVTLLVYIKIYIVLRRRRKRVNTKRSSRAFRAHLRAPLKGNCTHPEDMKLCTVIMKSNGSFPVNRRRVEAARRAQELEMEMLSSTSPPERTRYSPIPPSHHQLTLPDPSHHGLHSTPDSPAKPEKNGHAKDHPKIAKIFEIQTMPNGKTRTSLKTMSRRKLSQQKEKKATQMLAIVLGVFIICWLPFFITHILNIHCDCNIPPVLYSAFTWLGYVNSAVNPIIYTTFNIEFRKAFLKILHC
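HEK293 Trex D2 cells, tetracycline-induced, o/n 30 C 5% CO2; no-wash Ca dye, RT 30–90 min; 10-cycle baseline, 23 nl cpd added, kinetic Ca read 180 s; agonist hits = positive Ca response.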
D2 antagonist = antagonizes the human D2 dopamine receptor; P14416; HEK293 TREx D2 cells, calcium flux, dopamine EC80; inhibition, % at 10 µM; 340,000 tested, 2% active; in the data active = inhibition above about 30%; inactive = below that, where a call was filed; note: 0% is about no effect
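Inhibition of EC80 dopamine-driven calcium flux, recorded kinetically, defines activity here; cells are a tetracycline-induced HEK293 T-REx line expressing force-coupled D2.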
D2 PAM-1 = positively modulates the human D2 dopamine receptor allosterically. P14416. HEK293 T-REx D2, calcium flux, EC20 dopamine potentiation. potentiation, % at 10 µM. 340,000 tested, 0.34% active. AID 485347;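 active = potentiation over 3 SD above the plate norm, cut at about 30% in these data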; note: 0% is about no effect
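Using a no-wash calcium dye in inducible, force-coupled HEK293 Trex cells expressing D2, we tracked fluorescence each second for 180 s after compound, then for 180 s after EC20 dopamine to detect augmented signalling.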
D2 ag-2 = agonists of human D2 dopamine receptor (beta-arrestin); activation, % (test concentration not listed); P14416; 360,000 tested, 0.084% active; DiscoveRx PathHunter D2 beta-arrestin, luminescence, 90 min; 100% = 57 uM dopamine signal; in the data active = activation above about 40%; inconclusive = between about 15% and that limit
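Agonist mode: compounds alone added to overnight-plated D2 PathHunter cells for 90 min at 37 C, with 57 uM final dopamine (EC100) defining full response. Beta-arrestin recruitment detected by chemiluminescent reagent, read after 1 h at ambient temperature.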
D2 PAM-2 = positive allosteric modulators of human D2 dopamine receptor | DiscoveRx D2 beta-arrestin cells, luminescence, 90 min; 100% = 57 uM dopamine signal | potentiation, % (no concentration beside the values) | 360,000 tested, 0.23% active | AID 624464; in the data active = potentiation above about 50%; inconclusive = mostly about 30% to 49%
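D2 cells co-treated with compound plus 50 nM dopamine (EC20) for 90 min at 37 deg C to detect potentiation. Beta-arrestin recruitment was read as enzyme-fragment luminescence after 1 h at ambient temperature. Full response was set by 57 uM dopamine.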
Starred values were filed as active, the others as inactive; ? = inconclusive; nt = no result given.

SMILES	D2 ag-1	D2 antagonist	D2 PAM-1	D2 ag-2	D2 PAM-2
O=C(NC1(C(F)(F)F)NC(=O)N(Cc2cccnc2)C1=O)c1ccc(F)cc1 (stereo unspecified)	-0.6	5.8	39.2*	1.8	-3.8
COc1cc(C(=O)NC2CC(=O)N(c3cccc(F)c3)C2)cc(OC)c1OC (stereo unspecified)	nt	nt	4.1	nt	nt
C/C(N)=C(/C#N)C(=O)CSc1nnc(Nc2ccccc2)s1	-1.3	48.6*	22.4	10.4	9.8
OCC1(CCc2ccccc2)CCCN(C/C=C/c2ccccc2)C1 (stereo unspecified)	-1.4	44.8*	-21.7	5.3	-20.6
CC(C)CC(NC(N)=O)C(=O)NCc1ccccc1Cl (stereo unspecified)	-0.1	4.1	37.9*	1.2	-3.5
Cc1ccc2[nH]c(C)c(/C=N/Nc3nc4ccccc4s3)c2c1	0.5	-1.1	-6.7	5.8	58.4*
CCN(CC)CCn1c(NCc2cc(OC)ccc2OC)nc2ccccc21	-1.6	14.3	-34.4	-5.7	-41.4
COc1ccc(C2C(C(=O)NCc3ccco3)CCC(=O)N2c2ccc(OC)cc2)cc1 (stereo unspecified)	-0.1	38.3*	3.3	-1.1	-12.1
CSc1ccc(/C=C(/Sc2nnc(-c3ccccc3)o2)C(=O)O)cc1	2.3	-17.4	2.2	-3.6	-6.5
Cc1cccc(-c2noc(-c3ccccc3OCC(=O)Nc3ccccc3[N+](=O)[O-])n2)c1	-1.8	nt	9.7	nt	nt
Cn1c(=O)c2c(nc(-n3ccnc3)n2Cc2ccc([N+](=O)[O-])cc2)n(C)c1=O	-0.1	30.6*	-0.5	-3.0	-13.9
CCOC(=O)c1cccc(NC(=O)c2cc3ccccn3n2)c1	nt	nt	5.3	nt	nt
Cn1c(N2CCOCC2)c(/C=N/OC(=O)c2ccc(F)cc2)c2ccccc21	0.2	-5.3	12.3	?	141.2*
O=C(CCc1nc2cccnc2n1Cc1ccccc1)NCc1cccc(Cl)c1	-0.2	nt	-13.5	nt	nt
CCN(CC)S(=O)(=O)c1cc(NC(=O)C(C)N2CCN(c3ccccn3)CC2)ccc1C (stereo unspecified)	35.5*	15.3	-20.6	4.4	4.9
COc1cc(=O)[nH]c(SC(C)C(=O)Nc2ccc3ccccc3c2)n1 (stereo unspecified)	nt	nt	37.1*	-0.7	0.1
CCSc1ncc(Cl)c(C(=O)Nc2ccc(S(=O)(=O)N3CCCCC3)cc2)n1	nt	nt	-3.6	nt	nt
CCC(=O)N1CCc2cc(OC)c(OC)cc2C1COc1ccc(C(=O)OC)cc1 (stereo unspecified)	0.3	-5.0	40.0*	-2.0	-2.4
CNC(=S)N1CCC(NC(=O)C23CC4CC(CC(C4)C2)C3)CC1	0.3	6.3	-3.7	4.5	-3.2
O=C(NCCN1CCOCC1)c1cccc(NS(=O)(=O)c2ccc(Br)cc2)c1	0.2	33.1*	8.1	1.3	-16.0
N#C/C(=C\c1ccc(O)c(Br)c1)C(=O)NCc1ccccc1	-1.0	69.4*	14.4	-1.6	-5.0
CN(C)CCNc1oc(-c2ccccc2Cl)nc1S(=O)(=O)c1ccccc1	0.3	6.1	-3.8	-3.5	-4.0
Cc1cc(C)c(NC(=O)CSCc2c(C)noc2C)c(C)c1	0.3	49.1*	6.5	-3.2	-11.6
COc1ccc(Cn2c(SCc3ccc(C(=O)NCc4cccs4)cc3)nc3ccncc32)cc1	1.4	nt	4.9	nt	nt
O=C(COc1ccc(S(=O)(=O)N2CCCCC2)cc1)N1CCCC1	0.3	31.0*	-8.9	-1.7	-1.9
SMILES	D2 ag-1	D2 antagonist	D2 PAM-1	D2 ag-2	D2 PAM-2
O=C(C1CC1)N1CCc2cc(Br)cc(S(=O)(=O)NC3CCCCC3)c21	0.3	39.6*	-4.2	-3.0	-5.5
Cc1ccccc1NC(=O)c1sc(Cl)nc1-c1ccccc1	-0.1	30.7*	-0.8	-2.1	7.7
COc1ccc(N2C(=O)C(Cl)=C(N3CCN(Cc4ccccc4)CC3)C2=O)cc1	nt	nt	nt	-2.3	0.7
c1coc(CNc2nc(-c3ccncc3)cs2)c1	nt	nt	32.1*	2.3	13.2
O=C(c1cncc(Br)c1)N1CCN(S(=O)(=O)c2ccccc2C(F)(F)F)CC1	0.5	40.4*	15.6	0.7	-4.1
CC1(C)Cc2ccccc2-c2nnc(-c3ccc4ccccc4n3)n21	0.4	-0.4	44.3*	0.9	-5.4
COC(=O)c1scc(-c2ccc(C)cc2)c1S(=O)(=O)N1CCN(c2ccccc2F)CC1	-0.2	nt	1.2	nt	nt
Nc1c(N(CCC2=CCCCC2)C(=O)COc2ccc(F)cc2)c(=O)[nH]c(=O)n1Cc1ccccc1	0.7	-13.3	-8.8	0.2	-2.9
Cc1ccc(C)c(-n2cc(-c3ccccc3)nc2SCC(=O)Nc2ccccc2)c1	nt	nt	-7.8	nt	nt
Cc1ccc(C(C)C)c(OCC(=O)NCC2(N(C)C)CCCCC2)c1	-1.1	nt	-22.6	nt	nt
COc1ccc(/C(N)=N/OC(=O)c2cccc([N+](=O)[O-])c2C)cc1	0.6	-4.7	-9.6	3.4	3.7
CN1C(C(=O)c2ccccc2)=C(NC(=O)c2ccccc2Br)c2ccccc2S1(=O)=O	-1.0	nt	8.9	nt	nt
COc1cccc(C(=O)N(c2ccc(OC)cc2OC)C2C=CS(=O)(=O)C2)c1 (stereo unspecified)	0.0	30.5*	-6.1	-2.3	-6.9
Cc1cc(C)cc(NC(=O)CCN2C(=O)c3ccccc3Sc3ncccc32)c1	0.0	nt	5.6	nt	nt
CCOc1cc(/C=N/NC(=O)c2nnn(-c3nonc3N)c2C)ccc1OCc1cccc(F)c1	0.5	-7.1	55.0*	-1.9	-4.6
Cn1c2ccccc2c2c(C(=O)NCCCN3CCCC3=O)cn(C3CCCCC3)c(=O)c21	0.6	9.8	32.5*	-4.4	-37.6
Cc1ccccc1NC(=O)NC1CCS(=O)(=O)C1 (stereo unspecified)	0.1	-7.4	2.4	-0.8	3.9
CN1CCN(/C=N/C2=C(C#N)C(c3ccccc3)C3=C(CC(C)(C)CC3=O)O2)CC1 (stereo unspecified)	-0.5	6.9	36.4*	-0.9	-18.2
COc1ccc(S(=O)(=O)NC2CCCC2)cc1Br	0.9	30.9*	7.5	-3.7	-7.6
Cc1ccc(S(=O)(=O)NC(CC(=O)O)c2cccs2)cc1 (stereo unspecified)	0.3	-2.7	-0.3	6.4	8.4
Nc1ncccc1OCc1cccc(C(F)(F)F)c1	-0.4	-10.5	31.6*	4.9	2.3
CCC(C)NC(=O)c1cnn2c(C)c3c(nc12)CCCC3 (stereo unspecified)	-1.6	13.8	32.7*	-2.7	4.0
Cc1ccc(S(=O)(=O)c2c(Nc3cc(F)ccc3F)sc(C(=O)c3ccc(F)cc3)c2N)cc1	10.5	nt	10.3	nt	nt

Screening results: PubChem, National Center for Advancing Translational Sciences (NCATS)
